Activity calls are given as the source filed them. The calls were made as follows: active = hit-call score of the fitted dose curve at least 0.9, where 1 is the maximum; inactive = score below 0.9.
Target: human Opioid Receptor mu (MOP) Agonism, OPRM1 (gene 4988) (UniProt P35372)
Assay: ERF_FR_GPCR_hOPRM1: Eurofins (ERF) G Protein-Coupled Receptor (GPCR) Radioligand Binding LeadHunter Assay for human Opioid Receptor mu (MOP) Agonism
Protocol: ERF_FR_GPCR_hOPRM1 is a biochemical, single-readout assay that uses extracted gene-proteins in a cell-free assay. Measurements were taken 2 hour after chemical dosing in a 96-well plate. See mu (MOP) Human Opioid GPCR Binding (Agonist Radioligand) Assay, Cerep.ERF_FR_GPCR_hOPRM1 is an assay component calculated from the ERF_FR_GPCR_hOPRM1 assay. It is designed to measure radioligand binding using a type of binding reporter as detected by scintillation counting with radiometry technology.Data from the assay component ERF_FR_GPCR_hOPRM1 was analyzed at the assay endpoint, ERF_FR_GPCR_hOPRM1, in the positive analysis fitting direction relative to DMSO as the negative control and baseline of activity. Using a type of binding reporter, gain-of-signal activity can be used to understand changes in binding as they relate to gene OPRM1. To generalize the intended target to other relatable targets, this assay endpoint is annotated to the gpcr intended target family, where the subfamily is opioid.
Human cells are incubated for 60 minutes at room temprature with [3H]DAMGO ligand (0.1 nM) and DAMGO as control inhibitor. Test Sample Requirements: Minimum for 1) Screen: 60 ul of 10 mM stock -OR- 1 mg (pre-weighed) for 10 uM final testing. 2) Dose Response: 90 ul of 10 mM stock -OR- 1 mg (pre-weighed) for a top concentration at 10 uM.

human Opioid Receptor mu (MOP) Agonism, OPRM1 (gene 4988), sequence (P35372 whole entry, looked up): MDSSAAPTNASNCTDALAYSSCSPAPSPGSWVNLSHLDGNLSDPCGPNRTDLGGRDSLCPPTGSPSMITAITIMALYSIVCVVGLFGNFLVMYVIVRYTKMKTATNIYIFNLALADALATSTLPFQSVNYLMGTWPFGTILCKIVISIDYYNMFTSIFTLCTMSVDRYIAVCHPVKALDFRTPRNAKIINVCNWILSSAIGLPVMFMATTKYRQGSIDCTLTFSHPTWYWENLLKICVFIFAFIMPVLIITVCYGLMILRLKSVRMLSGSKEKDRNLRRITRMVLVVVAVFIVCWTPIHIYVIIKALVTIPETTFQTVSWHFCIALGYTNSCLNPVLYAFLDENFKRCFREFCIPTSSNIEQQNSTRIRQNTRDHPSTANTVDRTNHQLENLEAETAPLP

`O=C(/C=C/c1ccc(O)cc1)CC(=O)/C=C/c1ccc(O)cc1` was tested. Which AC50 did it give?
Its AC50 is 419 nM (active).

From PubChem BioAssay AID2284192 (EPA ToxCast)
